Screen size: about 310,000 compounds; about 14,000 (4.5%) showed an effect of 50% or more. The effect is printed as a negative number. Many of the other results were omitted from the sample, so strong results are more common in it than they were.
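Further: peak tail current of the secondary pulse compared with the same well before compound.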

For the test, the target named is human ether-à-go-go-related gene (hERG) potassium channel (human, UniProt Q12809). Briefly: primary screen, population patch clamp on CHO cells stably expressing hERG; higher = less effect of the substance.
human ether-à-go-go-related gene (hERG) potassium channel, sequence (Q12809 whole entry, looked up): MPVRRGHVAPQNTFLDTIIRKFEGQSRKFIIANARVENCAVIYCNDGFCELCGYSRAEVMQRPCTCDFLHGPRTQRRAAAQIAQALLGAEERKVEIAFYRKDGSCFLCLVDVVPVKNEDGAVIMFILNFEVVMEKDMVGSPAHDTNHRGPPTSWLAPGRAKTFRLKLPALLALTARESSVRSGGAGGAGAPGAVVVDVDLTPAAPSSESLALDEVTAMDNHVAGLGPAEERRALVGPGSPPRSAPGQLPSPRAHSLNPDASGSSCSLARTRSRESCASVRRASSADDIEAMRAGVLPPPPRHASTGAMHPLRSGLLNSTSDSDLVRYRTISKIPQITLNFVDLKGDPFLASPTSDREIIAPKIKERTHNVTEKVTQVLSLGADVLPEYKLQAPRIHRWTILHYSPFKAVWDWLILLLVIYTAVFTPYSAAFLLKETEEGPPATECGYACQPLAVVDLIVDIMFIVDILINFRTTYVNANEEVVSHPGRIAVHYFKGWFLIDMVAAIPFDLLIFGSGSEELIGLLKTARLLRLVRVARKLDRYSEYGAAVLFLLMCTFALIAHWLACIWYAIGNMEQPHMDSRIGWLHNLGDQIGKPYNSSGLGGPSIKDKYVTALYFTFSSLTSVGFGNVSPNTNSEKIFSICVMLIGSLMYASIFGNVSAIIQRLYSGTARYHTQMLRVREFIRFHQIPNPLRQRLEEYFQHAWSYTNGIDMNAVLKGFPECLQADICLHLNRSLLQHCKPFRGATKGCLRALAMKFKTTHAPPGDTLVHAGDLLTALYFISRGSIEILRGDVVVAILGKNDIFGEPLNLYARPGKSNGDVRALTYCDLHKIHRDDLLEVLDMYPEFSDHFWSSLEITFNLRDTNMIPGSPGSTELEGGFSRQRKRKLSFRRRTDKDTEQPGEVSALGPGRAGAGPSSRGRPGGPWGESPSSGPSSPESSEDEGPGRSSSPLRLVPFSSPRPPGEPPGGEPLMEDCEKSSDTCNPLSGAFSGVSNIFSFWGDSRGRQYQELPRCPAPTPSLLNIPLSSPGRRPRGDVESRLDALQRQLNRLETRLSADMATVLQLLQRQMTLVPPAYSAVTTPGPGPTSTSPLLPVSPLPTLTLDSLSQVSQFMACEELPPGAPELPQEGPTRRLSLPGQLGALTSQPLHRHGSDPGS
`Nc1c(C(=O)NCc2ccc(F)cc2)c2nc3ccccc3nc2n1CCCN1CCOCC1`: the “hERG current change (%, negative = inhibition) at 10uM” value was 0.0395%.
To `COc1cc(/C=N\NC(=O)CNC(=O)C(c2ccccc2)c2ccccc2)ccc1O` belongs -25.7%.
For `COc1cccc(CC2(CO)CCN(Cc3ccc(NC(C)=O)cc3)CC2)c1`, the “hERG current change (%, negative = inhibition) at 10uM” value is reported as -50.7%.
For the molecule `O=C(CNC(=O)c1ccccc1Cl)OCC(=O)N1CCc2ccccc21`, the “hERG current change (%, negative = inhibition) at 10uM” value is recorded as -10.5%.
To `Cc1ccc(S(=O)(=O)N2CCC(C(=O)NCCN3CCOCC3)CC2)cc1C` belongs 8.7%; to `COc1ccc(C(=O)N/N=C(\C)c2ccc3c(c2)C2C=CCC2C(c2ccccc2)N3)cc1` (stereo not drawn), -1.79%.
In the case of `COc1ccc(Cn2c(-c3ccco3)nc3oc4cc(OC)ccc4c(=O)c3c2=O)cc1`, the “hERG current change (%, negative = inhibition) at 10uM” value was -31.4%.
Take `CN1CCc2nc(N)c(C#N)c(-c3ccccc3)c2C1`: the “hERG current change (%, negative = inhibition) at 10uM” value is on record as -7.5%.
To `CC(C)NC(=O)C(=O)Nc1cc2c3c(c1)CCC(=O)N3CCC2` belongs 11.4%.
The value for `O=C(Nc1nc2ccccc2n1Cc1ccccc1)c1ccco1` was 20.2%; that for `CC(=O)Nc1ccc(S(=O)(=O)N2CCC(C(=O)N[C@@H](C)C(=O)NC3CCCC3)CC2)cc1` was 35.3%.
The value for `O=C(NCc1cccs1)c1cc(S(=O)(=O)N2CCOCC2)c(Cl)cc1Cl` was -81.6%; that for `O=C(CCCc1ccccc1)Nc1ccnn1C1CCN(Cc2ccccc2F)CC1` was -49%.
As for `COc1cc(NC(=O)C(=O)NCCN(C)C)c(OC)cc1Cl`, the “hERG current change (%, negative = inhibition) at 10uM” value is recorded as 8.41%.
To `CC(C)(CNC(=O)c1cc(-c2ccc(Cl)s2)nc2ccccc12)N1CCOCC1` belongs -55.1%.
As to `Cc1cnc(C(=O)OCC(=O)NCCc2ccccc2)cn1`, the “hERG current change (%, negative = inhibition) at 10uM” value was -3.4%.
Turning to `CC1CCCC(C)N1CCCNC(=O)Cn1c(=O)c2cccn2c2cccnc21` (stereo not drawn), the “hERG current change (%, negative = inhibition) at 10uM” value is 2.77%.
To `Cc1ccc(OCCn2cnc3cc([N+](=O)[O-])ccc3c2=O)cc1` belongs -8.19%; to `O=C(N[C@@H](Cc1ccccc1)C(=O)OCC(=O)N1CCOCC1)c1cccs1`, -9.98%; to `CC(C)c1ccc(C(=O)NCCCN2CCN(CCCNC(=O)c3ccc(C(C)C)cc3)CC2)cc1`, -84.3%.
As to `CCCCn1c(O)c(C(CC)=NCc2cc(OC)cc(OC)c2)c(=O)[nH]c1=O`, the “hERG current change (%, negative = inhibition) at 10uM” value is on record as -13.8%.
To `CCOC(=O)CSc1nc2c(c(=O)[nH]c(=O)n2C)n1C/C=C(/C)Cl` belongs -43.7%; to `CCCn1c(N)c(C(=O)COC(=O)CNC(=O)c2ccc(C)c(C)c2)c(=O)n(C)c1=O`, -78.1%.
The value for `O=C(Cn1nc2n(c1=O)-c1ccccc1SC2)N/N=C/c1ccncc1` was -1.97%.
Regarding `CCCCNc1c(-c2ccc(OC)c(SC3CCCCC3)c2)nc2cnccn12.O=C(O)C(F)(F)F`, the “hERG current change (%, negative = inhibition) at 10uM” value is recorded as -14.4%.
Take `Cc1c(CC(=O)N[C@H](C(=O)O)C(C)C)c(=O)oc2cc3c(cc12)CCC(C)(C)O3`: the “hERG current change (%, negative = inhibition) at 10uM” value is reported as 23.1%.
With `O=C(Nc1cccnc1)c1cc(S(=O)(=O)N2CCOCC2)ccc1Br`, the “hERG current change (%, negative = inhibition) at 10uM” value was -35.8%.
As to `COCCN(CC1CCCN(C2Cc3ccccc3C2)C1)C(=O)CCC(C)=O` (stereo not drawn), the “hERG current change (%, negative = inhibition) at 10uM” value is -6.4%.
The value for `CCOC(=O)C(=O)Nc1nc(-c2ccccc2)c(-c2ccccc2)o1` was -32.1%; that for `COc1ccc(CN2CCC(C(=O)NCCc3ccc(OC)c(OC)c3)CC2)c(OC)c1` was -29.9%; that for `OCC1(Cc2ccc(Cl)cc2)CCN(Cc2ccccc2F)CC1` was -69.2%.
For `CC(C)Oc1cccc(-c2nnc(SCC(=O)Nc3ccc4c(c3)OCCO4)n2N)c1`, the “hERG current change (%, negative = inhibition) at 10uM” value came to -8.81%.
Turning to `CC(C)C(=O)Nc1ccc(Cc2ccc(NC(=O)C(C)C)c(O)c2)cc1O`, the “hERG current change (%, negative = inhibition) at 10uM” value is -23%.
Take `Cc1ccc(S(=O)(=O)N(CCCN2CCCC2=O)Cc2cc3c(C)ccc(C)c3[nH]c2=O)cc1`: the “hERG current change (%, negative = inhibition) at 10uM” value is given as -64%.
To `O=C(CCc1nnc(Cc2cccc(C(F)(F)F)c2)o1)NC1CC1` belongs 32.2%; to `COc1ccc(C2=CC3=C(Br)C(=O)C(C)(O)C(=O)C3=CO2)cc1` (stereo not drawn), 11.9%; to `COc1cc(/C=N/NC(=O)c2cc(C)n(-c3ccc(F)cc3)c2C)cc(OC)c1O`, -13.4%.
With `O=C1CCCC2=C1C(c1ccc(O)c(Br)c1)C1=C(CCCC1=O)N2c1ccccc1`, the “hERG current change (%, negative = inhibition) at 10uM” value is -33%.
As for `Cc1cccc(N2CCN(C(=O)c3ccc(CS(=O)Cc4ccc(Cl)cc4)o3)CC2)c1C` (stereo not drawn), the “hERG current change (%, negative = inhibition) at 10uM” value is -57%.
With `O=C(O)Cc1sc(Nc2ccc(F)cc2)nc1-c1cccs1`, the “hERG current change (%, negative = inhibition) at 10uM” value is recorded as 15.3%.
To `CCC(C)(C)n1nnnc1C(c1ccccc1F)N1CCN(C(=O)c2ccco2)CC1` (stereo not drawn) belongs -13.9%; to `Cn1c(=O)c(=O)n(C)c2cc(N3CCCCC3)c(NS(=O)(=O)c3ccc([N+](=O)[O-])cc3)cc21`, -50.6%.
As for `O=S(=O)(NCC(c1cccnc1)N1CCN(c2ccc(F)cc2)CC1)c1ccccc1` (stereo not drawn), the “hERG current change (%, negative = inhibition) at 10uM” value is listed as -53.2%.
The value for `COc1ccc(N(CC(=O)NCc2ccc(F)cc2)S(=O)(=O)c2c(C)n[nH]c2C)cc1` was -26.5%; that for `COc1ccc(C(=O)NC2CCN(CC(=O)NCc3ccccc3)CC2)cc1` was -24.4%; that for `O=C(NCCNc1ccc([N+](=O)[O-])cc1)c1ccc(Cl)cc1` was -52.8%.
On to `CC(C)CN1CCN(Cc2cccc3c2OCO3)CC1CCO` (stereo not drawn), for which the “hERG current change (%, negative = inhibition) at 10uM” value is -1.45%.
As to `O=C(/C=C/c1ccc([N+](=O)[O-])cc1)NCc1ccco1`, the “hERG current change (%, negative = inhibition) at 10uM” value is recorded as -24.1%.
For `S=C(NCC1CCCO1)Nc1ccccc1` (stereo not drawn), the “hERG current change (%, negative = inhibition) at 10uM” value is on record as 25.5%.
On to `Cc1ccccc1N1CC(C(=O)Nc2ccc(S(=O)(=O)N3CCCC3)cc2)CC1=O` (stereo not drawn), for which the “hERG current change (%, negative = inhibition) at 10uM” value was found to be 3.59%.
Take `COc1cc(OC)c(NC(=O)c2cncn2-c2ccc(F)cc2)cc1Cl`: the “hERG current change (%, negative = inhibition) at 10uM” value is recorded as -19.7%.

For the origin of these results see PMC4336329 (PLoS ONE, 2015).
